Results on 10 compounds are retold here after article PMC5540273 (PLoS ONE, 2017).

Test systems include TIE1; TLK1; TLK2; TNIK; TNK1; TNK2; TNNI3K; TRKB; TRPM6; TSSK1B; TSSK3; TTK; TXK; TYRO3; ULK1.
Holding throughout (conditions): concentration: 1 μM, replicates: in singlicate; n = 1
For the next assay, the system named is T1, TIE2.
T1 construct: gene TEK

The subject of another assay is T2, TRKA.
T2 construct: gene NTRK1

The subject of the next assay is T3, TRKC.
T3 construct: gene NTRK3

Assay [1] relates to TYK2(JH1domain-catalytic).
The test system of assay [2] is TYK2(JH2domain-pseudokinase).
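Further: KINOMEscan kinase panel screen.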

Take `COc1ccc(-c2oc3ncnc(N)c3c2-c2ccc(OC)cc2)cc1` [SB-589132]: the “%Inh” value in the assay on TIE1 was found to be 1%; in the assay with TIE2, 9%; in the assay with TLK1 it was 0%; in the assay with TLK2 it was 0%; in the assay with TNIK, 0%; with TNK1, 45%. For the same compound, the “%Inh” value in the assay on TNK2 is reported as 44%; in the assay with TNNI3K it was 50%; in the assay with TRKA, 52%; in the assay with TRKB, 74%; in the assay on TRKC it was 71%; in the assay on TRPM6, 0%. In addition, the “%Inh” value was found to be 19% in the assay on TSSK1B; 22% in the assay on TSSK3; 31% in the assay on TTK; 11% in the assay with TXK; 53% in assay [1]; 98.9% in [2]. In addition, the “%Inh” value is 0% in the assay with TYRO3 and 9% in the assay with ULK1.

Regarding `Fc1ccc(-c2ncn(CCCNCc3ccccc3)c2-c2ccncc2)cc1`, the “%Inh” value amounted to 23% in the assay on TIE1; 0% with TIE2; 26% with TLK1; 0% with TLK2; 12% in the assay with TNIK; 0% in the assay with TNK1. Moreover, the “%Inh” value in the assay on TNK2 came to 13%; in the assay with TNNI3K it was 0%; in the assay with TRKA, 38%; in the assay with TRKB, 3%; in the assay on TRKC, 19%; with TRPM6, 12%. Also, the “%Inh” value in the assay on TSSK1B came out at 20%; with TSSK3, 20%; with TTK, 0%; in the assay on TXK, 0%; in [1] it was 44%; in assay [2], 0%. Also, the “%Inh” value in the assay with TYRO3 and in the assay on ULK1 was 0% in each case.

For the compound `CNc1nccc(-c2c(-c3ccc(F)cc3)ncn2C2CCN(C)CC2)n1` [SB-222903], the “%Inh” value with TIE1 came to 0%; in the assay with TIE2, 0%; in the assay on TLK1, 0%; in the assay with TLK2, 0%; with TNIK, 21%; with TNK1, 25%. Also, the “%Inh” value was found to be 0% in the assay with TNK2; 0% in the assay with TNNI3K; 20% in the assay with TRKA; 0% in the assay with TRKB; 0% in the assay with TRKC; 0% with TRPM6. Also, the “%Inh” value in the assay with TSSK1B is on record as 0%; with TSSK3, 0%; in the assay with TTK it was 23%; in the assay on TXK it was 0%; in assay [1], 0%; in assay [2], 0%. Besides, the “%Inh” value in the assay on TYRO3 and in the assay with ULK1 was 0% in each case.

For the compound `OCCOCCn1ccc2ncnc(Nc3ccc(Oc4cccc(Cl)c4)c(Cl)c3)c21`, the “%Inh” value in the assay on TIE1 was determined as 0%; with TIE2, 31%; in the assay with TLK1 it was 0%; in the assay with TLK2 it was 0%; in the assay with TNIK, 0%; with TNK1, 0%. In addition, the “%Inh” value in the assay with TNK2, with TNNI3K, in the assay on TRKA, in the assay with TRKB, in the assay with TRKC and with TRPM6 was 0% each time. Besides, the “%Inh” value (in the assay with TSSK1B; in the assay on TSSK3; in the assay with TTK; with TXK; in assay [1]; in assay [2]) was 0% throughout. Besides, the “%Inh” value with TYRO3 and with ULK1 was 0% each time.

As for `COc1ccc(Nc2nccc(N3CCC(NC(=O)Nc4ccc5c(c4)OCO5)C3)n2)cc1` (centres unmarked) [GSK1379745], the “%Inh” value with TIE1 was determined as 19%; in the assay on TIE2, 0%; in the assay with TLK1, 18%; in the assay on TLK2, 0%; in the assay with TNIK it was 1%; with TNK1, 0%. In addition, the “%Inh” value with TNK2 was found to be 14%; in the assay on TNNI3K, 11%; in the assay on TRKA, 64%; in the assay on TRKB it was 41%; with TRKC, 51%; in the assay on TRPM6, 0%. The “%Inh” value was determined as 0% with TSSK1B; 31% in the assay with TSSK3; 0% with TTK; 3% in the assay with TXK; 45% in [1]; 15% in assay [2]. Also, the “%Inh” value was found to be 0% with TYRO3 and 9% with ULK1.

On to `Nc1nc(-c2ccc3c(N)n[nH]c3c2)cc(N2CCC[C@@H](C(=O)Nc3ccccc3)C2)n1.O=C(O)C(F)(F)F.O=C(O)C(F)(F)F` [GSK2288359], for which the “%Inh” value in the assay on TIE1 was 0%; in the assay with TIE2, 0%; in the assay on TLK1 it was 15%; in the assay with TLK2, 10%; in the assay on TNIK, 0%; in the assay with TNK1, 0%. Further, the “%Inh” value is given as 1% with TNK2; 5% in the assay on TNNI3K; 0% with TRKA; 0% in the assay with TRKB; 0% in the assay on TRKC; 34% in the assay on TRPM6. In addition, the “%Inh” value in the assay on TSSK1B amounted to 0%; in the assay on TSSK3, 24%; with TTK, 0%; with TXK, 8%; in assay [1], 18%; in assay [2], 1%. Besides, the entries for the “%Inh” value in the assay on TYRO3 and with ULK1 were 0% and 9%, respectively.

On to `Nc1nc(-c2ccccn2)c(-c2ccnc3ccccc23)s1` [GW548057], for which the “%Inh” value stood at 0% in the assay on TIE1; 0% in the assay on TIE2; 12% in the assay with TLK1; 4% in the assay with TLK2; 33% in the assay with TNIK; 0% in the assay with TNK1. In addition, the “%Inh” value in the assay with TNK2 came to 5%; in the assay with TNNI3K, 0%; in the assay on TRKA it was 49%; in the assay on TRKB, 0%; in the assay on TRKC it was 45%; in the assay on TRPM6, 0%. In addition, the “%Inh” value in the assay on TSSK1B was 0%; in the assay with TSSK3 it was 9%; in the assay with TTK it was 2%; with TXK, 0%; in [1] it was 24%; in [2], 29%. The “%Inh” value in the assay with TYRO3 and with ULK1 was 0% each time.

On to `CC(=O)Nc1n[nH]c2ncc(-c3ccccc3)cc12` [SB-548492], for which the “%Inh” value is on record as 0% with TIE1; 21% in the assay with TIE2; 6% in the assay with TLK1; 0% in the assay on TLK2; 12% in the assay with TNIK; 0% with TNK1. The “%Inh” value was found to be 0% in the assay on TNK2; 0% in the assay with TNNI3K; 90.1% in the assay with TRKA; 25% in the assay with TRKB; 51% with TRKC; 0% in the assay with TRPM6. Also, the “%Inh” value with TSSK1B stood at 0%; in the assay on TSSK3, 0%; with TTK, 43%; in the assay with TXK it was 9%; in [1], 12%; in [2], 81%. In addition, the “%Inh” value in the assay on TYRO3 amounted to 0%; with ULK1 it was 3%.

As for `C[C@H]1CC[C@@H](C(=O)Nc2ccccc2)CN1c1cc(-c2ccc3c(N)n[nH]c3c2)nc(N)n1` [GSK2283293], the “%Inh” value with TIE1 stood at 26%; with TIE2, 0%; in the assay with TLK1, 4%; in the assay on TLK2, 0%; in the assay with TNIK it was 0%; with TNK1 it was 0%. The “%Inh” value in the assay on TNK2 was found to be 17%; in the assay with TNNI3K, 0%; in the assay with TRKA it was 0%; in the assay with TRKB, 0%; in the assay with TRKC, 11%; with TRPM6, 8%. The “%Inh” value in the assay with TSSK1B was 9%; with TSSK3, 12%; with TTK, 20%; in the assay with TXK, 0%; in [1] it was 0%; in assay [2] it was 27%. For the same compound, the “%Inh” value in the assay on TYRO3 and in the assay with ULK1 was 0% in each case.

For the compound `CC(C)(C)OC(=O)NC1CCCN(c2cc(-c3ccc4c(N)n[nH]c4c3)nc(N)n2)C1` (centres unmarked) [GSK2286096], the “%Inh” value worked out at 0% with TIE1; 0% in the assay with TIE2; 0% in the assay with TLK1; 0% with TLK2; 0% in the assay with TNIK; 10% in the assay on TNK1. The “%Inh” value was 13% with TNK2; 6% with TNNI3K; 0% in the assay with TRKA; 0% with TRKB; 0% in the assay with TRKC; 39% in the assay on TRPM6. Also, the “%Inh” value is 0% in the assay with TSSK1B; 96.5% in the assay on TSSK3; 0% in the assay on TTK; 0% with TXK; 66% in [1]; 0% in [2]. The “%Inh” value in the assay with TYRO3 is 0%; with ULK1, 1%.
